TIM10 inh: growth inhibitors of isogenic TIM10 control yeast, primary screen, counter-screen for tim10-1 yeast inhibitor project, luminescence, uHTS; S. cerevisiae TIM10 strain growth, BacTiter-Glo luminescence, 24 h; hit rate 1.4% among 330,000; inhibition, % at 10 µM;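 active = inhibition of 40% or more at the single tested concentration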;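 also: wild-type TIM10 isogenic control strain grown at permissive 25 °C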
SKKanGAS inh: S. pyogenes SKKanGAS growth inhibitors in kanamycin, primary screen, streptokinase expression inhibitor project, SKKanGAS strain, BacTiter-Glo luminescence. 6 h. inhibition, % at 7.5 µM. hit rate 1.3% among 300,000. AID 1662, 2009;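 active = mean replicate score, as percent of positive control median, at least 50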;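 also: strain carries kanamycin resistance gene driven by streptokinase promoter and grows in 40 µg/ml kanamycin; loss of luminescence reflects streptokinase promoter inhibition or plain growth inhibition; 0% = median of DMSO wells and 100% = positive control at its reference dose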
PfHsp90 set2: growth inhibition of PfHsp90-expressing yeast, primary screen, antimalarial PfHsp90 inhibitor project, S. cerevisiae, BacTiter-Glo luminescence, single point, set 2; BacTiter-Glo ATP, 48 h; yeast lacking PDR1 and PDR3 efflux regulators; inhibition, % at 9.4 µM; hit rate 0.32% among 310,000; AID 504621, 2011;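 active = every replicate shows inhibition above about 80%, whatever the replicate mean, limit read from the data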;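 also: 0% = DMSO neutral controls and 100% = 20 µM radicicol positive controls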
tim10-1 inh: growth inhibitors of tim10-1 mutant yeast, primary screen, luminescence, uHTS; S. cerevisiae tim10-1 ts strain growth, BacTiter-Glo, 24 h; inhibition, % at 20 µM; hit rate 2.2% among 330,000; AID 463190, 2010;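 active = inhibition of at least 40%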;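 also: mutant grown at 25 °C; 0% = DMSO wells with yeast and 100% = wells holding no yeast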
tim23-1 inh: growth inhibitors of tim23-1 mutant yeast, primary screen, luminescence, uHTS; S. cerevisiae tim23-1 growth, BacTiter-Glo luminescence, 24 h; AID 463212, 2010; hit rate 1.3% among 330,000; inhibition, % at 20 µM;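 active = growth inhibition of the mutant yeast at or above 50%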;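 also: temperature-sensitive mutant grown at 25 °C; plate controls were DMSO-treated mutant yeast for no effect and medium wells lacking yeast for full effect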
NALP3 yeast inh: NALP3 inflammasome inhibitors in reconstituted yeast, primary screen, luminescence, uHTS. Yeast reconstituted NLRP3/ASC/caspase-1, beta-gal luminescence, 24 h. inhibition, % at 10 µM. hit rate 0.39% among 330,000;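 active = inhibition of 50% or more; inactive = inhibition below 50%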;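 also: plate controls were induced DMSO wells for no effect and uninduced yeast grown without galactose for full effect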
tim10-1 confirm: growth inhibitors of tim10-1 mutant yeast, confirmation, single concentration, luminescence, S. cerevisiae | shares compounds with tim10-1 inh | S. cerevisiae tim10-1 ts strain growth, BacTiter-Glo, 24 h | inhibition, % at 20 µM | hit rate 56% among 7,400 | AID 463213, 2010;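 active = inhibition of yeast growth at or above a set limit in either of two repeat tests at 20 µM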;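 also: tim10-1 mutant grown at permissive 25 °C to find synthetic lethal compounds; 0% = DMSO yeast wells and 100% = medium wells without yeast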
TIM10 conf: growth inhibitors of wild-type TIM10 yeast, confirmation, counter-screen for tim10-1 synthetic lethality project, single concentration, luminescence, S. cerevisiae; shares compounds with TIM10 inh; S. cerevisiae tim10 strain growth, BacTiter-Glo luminescence, 24 h; inhibition, % at 10 µM; hit rate 63% among 4,600; AID 463215, 2010;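 active = inhibition of yeast growth at or above a set limit in either of two replicates at 10 µM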;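 also: this counterscreen used the strain with wild-type TIM10; 0% = yeast with DMSO and 100% = medium wells lacking yeast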
tim23-1 confirm: tim23-1 mutant yeast growth inhibitors, confirmation, luminescence, single concentration; shares compounds with tim23-1 inh; S. cerevisiae tim23-1 growth, BacTiter-Glo luminescence, 24 h; AID 463218, 2010; hit rate 83% among 4,400; inhibition, % at 20 µM;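 active = inhibition above about 39% in either of two replicate wells at 20 µM, limit read from the data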;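 also: temperature-sensitive tim23-1 mutant grown at 25 °C; 0% = DMSO wells with yeast and 100% = medium wells without yeast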
Numbers without * were called inactive. Only some compounds are listed: those with a hit (about 4.6% of all), similar ones and a draw of the others.

Results for O=C(CSCc1cccc(Br)c1)N=Nc1c(O)[nH]c2ccccc12 ?
TIM10 inh: 34; SKKanGAS inh: 2; tim10-1 inh: 45*; tim23-1 inh: 53*; NALP3 yeast inh: 11; tim10-1 confirm: 20; tim23-1 confirm: 59*

Results for COc1ccc(C2CC2/C(C)=N/OC(=O)c2cccs2)cc1 (stereo not given) ?
TIM10 inh: 65*; SKKanGAS inh: -7; PfHsp90 set2: 1; tim10-1 inh: 66*; tim23-1 inh: 78*; NALP3 yeast inh: 30; tim10-1 confirm: 45*; TIM10 conf: 86*; tim23-1 confirm: 81*

How did N/C(=N\OC(=O)c1ccc([N+](=O)[O-])cc1Cl)c1ccccn1 do in these assays?
TIM10 inh: 42*; SKKanGAS inh: 2; PfHsp90 set2: 6; tim10-1 inh: 53*; tim23-1 inh: 59*; NALP3 yeast inh: 15; tim10-1 confirm: 45*; TIM10 conf: 52*; tim23-1 confirm: 65*

What do the screens show for `Cc1ccc(C)c(NC(=O)c2ccc(S(=O)(=O)N(C)CC3CCCO3)cc2)c1` (stereo not given)?
TIM10 inh: 10; SKKanGAS inh: inconclusive; PfHsp90 set2: 13; tim10-1 inh: 15; tim23-1 inh: 25; NALP3 yeast inh: 25

Results for CCCCn1c(N)c(N(CC(C)C)C(=O)c2ccc(OC)c(S(=O)(=O)N3CCOCC3)c2)c(=O)[nH]c1=O ?
PfHsp90 set2: 2

What do the screens show for `CC(C)n1cc(C(=O)N2CCCC(N3CCN(c4cccc(Cl)c4)CC3)C2)cn1` (stereo not given)?
TIM10 inh: 10; SKKanGAS inh: 8; PfHsp90 set2: 19; tim10-1 inh: 21; tim23-1 inh: 19; NALP3 yeast inh: -3

How did O=C(CCCN1C(=O)/C(=C\c2ccco2)SC1=S)Nc1ccc2ccccc2c1 do in these assays?
TIM10 inh: 39; SKKanGAS inh: 7; PfHsp90 set2: -21; tim10-1 inh: 44*; tim23-1 inh: 78*; NALP3 yeast inh: 44; tim10-1 confirm: 39*; tim23-1 confirm: 70*

What do the screens show for `CCOc1ccc(NC(=O)c2ccc3c(c2)OCCO3)cc1S(=O)(=O)N(CC)CC`?
TIM10 inh: 23; PfHsp90 set2: 8; tim10-1 inh: 29; tim23-1 inh: 35; NALP3 yeast inh: 8

What do the screens show for `Clc1ccc(/C=C/c2nc3ccccc3[nH]2)c(Cl)c1`?
TIM10 inh: 50*; SKKanGAS inh: 43; tim10-1 inh: 41*; tim23-1 inh: 62*; NALP3 yeast inh: 11; tim10-1 confirm: 41*; TIM10 conf: 32*; tim23-1 confirm: 76*

What do the screens show for `CC(=O)NN(O)C1N(C)C(=O)N(Cc2ccccc2)C1(C)C` (stereo not given)?
TIM10 inh: 6; SKKanGAS inh: 2; PfHsp90 set2: 5; tim10-1 inh: -10; tim23-1 inh: -9; NALP3 yeast inh: 18

What do the screens show for `O=[N+]([O-])c1cc(Cl)cc2c1nc(NCCO)c1ccccc12`?
TIM10 inh: 40; SKKanGAS inh: 32; PfHsp90 set2: -5; tim10-1 inh: 67*; tim23-1 inh: 55*; NALP3 yeast inh: 9; tim10-1 confirm: 50*; tim23-1 confirm: 47*

What do the screens show for `O=[N+]([O-])c1ccc(OCCO)nc1`?
TIM10 inh: 6; SKKanGAS inh: -4; PfHsp90 set2: 36; tim10-1 inh: 7; tim23-1 inh: -9; NALP3 yeast inh: 25

What do the screens show for `COc1cc(NC(=O)CCn2c(=S)oc3ccccc32)cc(OC)c1OC`?
TIM10 inh: 12; SKKanGAS inh: -4; PfHsp90 set2: 5; tim10-1 inh: 1; tim23-1 inh: 11; NALP3 yeast inh: -5

What do the screens show for `Cc1ccc(NS(=O)(=O)c2ccc(OCC(=O)NCc3ccncc3)cc2)cc1`?
TIM10 inh: -2; SKKanGAS inh: -1; PfHsp90 set2: -7; tim10-1 inh: 4; tim23-1 inh: 21; NALP3 yeast inh: 9

What do the screens show for `CCCNC(=S)Nc1ccccc1`?
TIM10 inh: 12; SKKanGAS inh: 3; PfHsp90 set2: 6; tim10-1 inh: -12; tim23-1 inh: 31; NALP3 yeast inh: 8

How did Cc1[nH]c2ccccc2c1NC(=O)CN1CCN(c2cccc(C(F)(F)F)c2)CC1 do in these assays?
TIM10 inh: 21; PfHsp90 set2: 9; tim10-1 inh: 25; tim23-1 inh: 6; NALP3 yeast inh: 10

What do the screens show for `Fc1ccc(CCNC(=S)Nc2ccc(F)c(Cl)c2)cc1`?
TIM10 inh: 41*; SKKanGAS inh: 22; PfHsp90 set2: 0; tim10-1 inh: 52*; tim23-1 inh: 55*; NALP3 yeast inh: 34; tim10-1 confirm: 66*; TIM10 conf: 27; tim23-1 confirm: 75*

Results for COC(=O)c1cc(=O)n(-c2ccccc2)c(=Nc2ccccc2)s1 ?
TIM10 inh: 18; SKKanGAS inh: -2; PfHsp90 set2: 4; tim10-1 inh: 51*; tim23-1 inh: 73*; NALP3 yeast inh: 3; tim10-1 confirm: 43*; tim23-1 confirm: 52*

Results for Cc1nn(-c2ccccc2)c(C)c1C(=O)OCC(=O)NC12CC3CC(CC(C3)C1)C2 ?
TIM10 inh: 54*; SKKanGAS inh: 8; PfHsp90 set2: -3; tim10-1 inh: 43*; tim23-1 inh: 62*; NALP3 yeast inh: -4; tim10-1 confirm: 49*; TIM10 conf: 34*; tim23-1 confirm: 54*

How did CN(C(=O)/C=C/c1ccc([N+](=O)[O-])s1)c1ccccc1 do in these assays?
TIM10 inh: 43*; SKKanGAS inh: 2; PfHsp90 set2: -25; tim10-1 inh: 45*; tim23-1 inh: 53*; NALP3 yeast inh: 44; tim10-1 confirm: 59*; TIM10 conf: 49*; tim23-1 confirm: 50*
